A short description of experiment [1]: qHTS assay to identify small molecule antagonists of the estrogen receptor alpha (ER-alpha) signaling pathway using the BG1 cell line in the presence of 0.1 nM 17-beta-estradiol - cell viability counter screen (AID 1259241). Further: nearly all actives have a fitted effect of over 40% in size. The method, boiled down: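 Cytotoxicity counter-screen: live-cell protease activity measured by fluorescence (30 min reagent step) in the same wells. Cells were VM7Luc4E2 with endogenous ER-alpha and ERE-driven luciferase, treated 22 hr at 37C alongside 0.1 nM 17beta-estradiol final.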
A general note: Quantitative high-throughput screening tests each substance at several concentrations.

A short description of experiment [2]: qHTS assay to identify small molecule antagonists of the androgen receptor (AR) signaling pathway using the MDA cell line in the presence of 0.5 nM R1881 - cell viability counter screen (AID 1259242). Further: nearly all actives have a fitted effect of over 45% in size. The method, boiled down: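 Concentration-response screen of compounds for toxicity in MDA-kb2 reporter cells: 16 hr at 37C with 0.5 nM R1881, endpoint live-cell protease fluorescence measured in the reporter wells.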

For experiment [3], the target named is Estrogen receptor (Homo sapiens) (UniProt P03372). Description: qHTS assay to identify small molecule antagonists of the estrogen receptor alpha (ER-alpha) signaling pathway using the BG1 cell line in the presence of 0.1 nM 17-beta-estradiol (AID 1259244). Further: nearly all actives have a fitted effect of over 50% in size. Further: potency means the concentration at half of the fitted maximal effect. The method, boiled down: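 Compounds were tested against 0.1 nM (final) 17beta-estradiol in VM7Luc4E2 cells, which express full-length ER-alpha and an ERE-luciferase reporter; luminescence was recorded following 22 h exposure.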
Estrogen receptor (Homo sapiens), sequence (P03372 whole entry, looked up): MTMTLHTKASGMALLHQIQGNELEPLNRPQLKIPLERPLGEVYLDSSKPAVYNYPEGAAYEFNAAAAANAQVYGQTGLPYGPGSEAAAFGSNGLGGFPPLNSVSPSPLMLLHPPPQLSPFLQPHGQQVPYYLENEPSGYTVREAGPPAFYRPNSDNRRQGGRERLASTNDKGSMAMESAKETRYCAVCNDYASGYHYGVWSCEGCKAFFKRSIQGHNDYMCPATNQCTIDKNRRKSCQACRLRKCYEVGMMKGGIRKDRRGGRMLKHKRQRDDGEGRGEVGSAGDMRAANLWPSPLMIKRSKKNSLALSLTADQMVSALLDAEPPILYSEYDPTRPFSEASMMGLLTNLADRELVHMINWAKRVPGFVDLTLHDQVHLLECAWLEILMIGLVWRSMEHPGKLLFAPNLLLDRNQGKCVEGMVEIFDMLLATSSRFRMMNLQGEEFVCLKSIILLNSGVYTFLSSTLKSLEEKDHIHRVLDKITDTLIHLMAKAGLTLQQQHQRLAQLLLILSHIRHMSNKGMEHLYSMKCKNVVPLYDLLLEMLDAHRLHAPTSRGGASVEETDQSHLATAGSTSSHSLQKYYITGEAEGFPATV

Experiment [4] can be described thus: qHTS assay to identify small molecule HDAC inhibitors (AID 1259364).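 Further: wild-type HCT-116 cells with endogenous class I/II HDAC activity; top concentration of the series differs between compounds; nearly all actives have a fitted effect of over 45% in size.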 The procedure, abridged: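 Screening used wild-type human colon HCT-116 cells incubated overnight, dosed with compounds for 2 hours, and assayed with a homogeneous luminogenic HDAC I/II reagent for 30 minutes at room temperature.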
The nature of experiment [5]: qHTS assay to identify small molecule HDAC inhibitors - cell viability counter screen (AID 1259365). Further: series mostly up to about 92 µM; nearly all actives have a fitted effect of over 50% in size. The procedure, abridged: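 CellTiter-Glo luminescence (30 min, room temperature) reported viability after a 2 h compound exposure at 37 C. Cells: wild-type HCT-116, 1,500 per well, seeded the night before.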
Experiment [6] is described as follows: qHTS assay to identify small molecule agonists of the sonic hedgehog signaling (Shh) pathway - cell viability counter screen (AID 1259366). Further: nearly all actives have a fitted effect of over 50% in size. Further: potency means the concentration at half of the fitted maximal effect. The method, boiled down:
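Cytotoxicity counter screen: CellTiter-Fluor reagent added after 23 h compound exposure, then 1 h at 37C and fluorescence read. Cells were 3T3 Gli1-Luc, seeded 2,000 per well and dosed 4 h post-plating.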

Experiment [7] is described as follows: qHTS assay to identify small molecule antagonists of the sonic hedgehog signaling (Shh) pathway - cell viability counter screen (AID 1259367). Further: nearly all actives have a fitted effect of over 55% in size. Further: potency means the concentration at half of the fitted maximal effect. The method, boiled down:
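Viability was read by CellTiter-Fluor fluorescence in the same wells, reagent added 23 hr into compound treatment and incubated 1 hr at 37C. The 3T3 Gli1-Luc reporter cells (2,000/well) received conditioned medium after compound and ran 24 hr.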

The nature of experiment [8]: qHTS assay to identify small molecule agonists of the sonic hedgehog signaling (Shh) pathway (AID 1259368; calls by dose curve;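 further: NIH/3T3-derived 3T3Gli1-Luc cells carrying a stable Gli1-driven firefly luciferase reporter; series mostly up to about 92 µM; nearly all actives have a fitted effect of over 15% in size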). The method, boiled down:
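Hedgehog pathway agonism scored by increased firefly luciferase luminescence in 3T3Gli1-Luc cells treated 24 hr at 37 C; detection used a 30 min room-temperature reagent incubation.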

The structures appear in SMILES notation. Values joined by “and” are separate entries in the source; they are usually repeats but may differ in a detail not shown here. Identical values can stand only once. Inconclusive results are not listed. Some compounds were tested as several samples or in several runs, with calls that do not always agree. Active and inactive are the calls of the source. Unless noted, the call rests on the fitted dose curve; in most records, active means well fitted curve in the direction sought with a large enough effect in the repeat runs; inconclusive means weak or mixed curves; inactive means no such curve, though single readings can be large; an effect the other way counts as inactive or inconclusive.

As to `CCCCOC(=O)COC(=O)c1ccccc1C(=O)OCCCC`, the Potency result in experiment [1], in experiment [2], in experiment [3], in experiment [4], in experiment [5] and in experiment [6] was “inactive” in each case. Further, the Potency result in experiment [7] and in experiment [8] was “inactive” in each case.

`ClC(Cl)(Cl)c1ccccc1`: the Potency entry in experiment [1], in experiment [2], in experiment [3], in experiment [4], in experiment [5] and in experiment [6] was “inactive” in each case. In addition, the Potency entry in experiment [7] and in experiment [8] was “inactive” throughout.

`CC1(C)Cc2cccc(O)c2O1`: the Potency result in experiment [1], in experiment [2], in experiment [3], in experiment [4], in experiment [5] and in experiment [6] was “inactive” throughout. Besides, the Potency entry in experiment [7] and in experiment [8] was “inactive” throughout.

Take `CSc1nc(NC(C)C)nc(NC(C)C)n1`: the Potency result in experiment [1], in experiment [2], in experiment [3], in experiment [4], in experiment [5] and in experiment [6] was “inactive” throughout. Moreover, the Potency result in experiment [7] and in experiment [8] was “inactive” in each case.

As for `COc1ccc(C=O)cc1OC`, the Potency entry in experiment [1], in experiment [2], in experiment [3], in experiment [4], in experiment [5] and in experiment [6] was “inactive” throughout. The Potency result in experiment [7] and in experiment [8] was “inactive” in each case.

In the case of `CNC(=S)S`, the Potency result in experiment [1], in experiment [2], in experiment [3], in experiment [4], in experiment [5] and in experiment [6] was “inactive” throughout. The Potency result in experiment [7] and in experiment [8] was “inactive” in each case.

As for `CNC(=O)CSP(=S)(OC)OC`, the Potency result in experiment [1], in experiment [2], in experiment [3], in experiment [4], in experiment [5] and in experiment [6] was “inactive” each time. Moreover, the Potency result in experiment [8] was “inactive”. Besides, the Potency in experiment [7] is 28.1 µM (active) and inactive.

In the case of `ClC(Cl)=C(Cl)C(Cl)=C(Cl)Cl`, the Potency entry in experiment [1], in experiment [2], in experiment [3], in experiment [4], in experiment [5] and in experiment [6] was “inactive” each time. Moreover, the Potency entry in experiment [7] and in experiment [8] was “inactive” throughout.

On to `CN(C)c1nc(=O)n(C2CCCCC2)c(=O)n1C`, for which the Potency result in experiment [1], in experiment [2], in experiment [3], in experiment [4], in experiment [5] and in experiment [6] was “inactive” in each case. In addition, the Potency entry in experiment [7] and in experiment [8] was “inactive” each time.

For `O=NN(c1ccccc1)c1ccccc1`, the Potency result in experiment [1], in experiment [2], in experiment [3], in experiment [4], in experiment [5] and in experiment [6] was “inactive” in each case. The Potency result in experiment [7] and in experiment [8] was “inactive” throughout.

Turning to `CC(C)COC(=O)c1ccccc1C(=O)OCC(C)C`, the Potency result in experiment [1], in experiment [2], in experiment [3], in experiment [4], in experiment [5] and in experiment [6] was “inactive” in each case. Besides, the Potency result in experiment [7] and in experiment [8] was “inactive” throughout.

With `ClCc1ccccn1`, the Potency entry in experiment [1], in experiment [2], in experiment [3], in experiment [4], in experiment [5] and in experiment [6] was “inactive” throughout. The Potency entry in experiment [7] and in experiment [8] was “inactive” each time.

`CC(C)(c1ccccc1)c1ccc(O)cc1`: the Potency entry in experiment [1], in experiment [2], in experiment [4], in experiment [5] and in experiment [8] was “inactive” throughout. In addition, the Potency is 61.1 µM (active) in experiment [3] and 60.6 µM (active) in experiment [6].

As for `CC1(C)C(C(=O)OC(C#N)c2cccc(Oc3ccccc3)c2)C1(C)C` (centres undefined), the Potency result in experiment [1], in experiment [2], in experiment [4], in experiment [5], in experiment [6] and in experiment [7] was “inactive” each time. In addition, the Potency entry in experiment [8] is “inactive”. Moreover, the Potency in experiment [3] was 54.9 µM (active) and inactive.

Consider `CCCCOCCOC(C)=O`, for which the Potency result in experiment [1], in experiment [2], in experiment [3], in experiment [4], in experiment [5] and in experiment [6] was “inactive” throughout. The Potency entry in experiment [7] and in experiment [8] was “inactive” in each case.

Turning to `CC(C)(O)C(=O)Nc1ccc([N+](=O)[O-])c(C(F)(F)F)c1`, the Potency entry in experiment [1], in experiment [2], in experiment [4], in experiment [5], in experiment [6] and in experiment [7] was “inactive” in each case. The Potency entry in experiment [8] was “inactive”. Moreover, in experiment [3], the Potency was 31.3 µM (active) and 35.5 µM (active).

As to `C=C(C)C#N`, the Potency result in experiment [1], in experiment [2], in experiment [3], in experiment [4], in experiment [5] and in experiment [6] was “inactive” in each case. The Potency result in experiment [7] and in experiment [8] was “inactive” throughout.

For `Nc1ccc2ccccc2c1`, the Potency result in experiment [1], in experiment [2], in experiment [3], in experiment [4], in experiment [5] and in experiment [6] was “inactive” throughout. Moreover, the Potency result in experiment [7] and in experiment [8] was “inactive” in each case.

As for `CCCCOCC1CO1` (centres undefined), the Potency entry in experiment [1], in experiment [2], in experiment [3], in experiment [4], in experiment [5] and in experiment [6] was “inactive” in each case. The Potency entry in experiment [7] and in experiment [8] was “inactive” each time.

`CCOS(=O)(=O)OCC`: the Potency result in experiment [1], in experiment [2], in experiment [3], in experiment [4], in experiment [5] and in experiment [6] was “inactive” throughout. Moreover, the Potency result in experiment [7] and in experiment [8] was “inactive” throughout.

The values are drawn from PubChem BioAssay (Tox21).
